Measured values from the supplement of paper PMC10338343.
± gives the standard deviation.

Experiments:
[1] = system: MILI (PIWIL2) piRISC loaded with L1MC piRNA (26 nt); test: pre-steady-state target cleavage rate (min^-1); guide: L1MC piRNA 5'p-UAACUAAAUACUAUGCAAGCUGUAGG; higher = faster piRNA-guided slicing of the target
How it was run: (§1)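 Active affinity-purified piRISC (1 nM) loaded with one synthetic guide was mixed with a transcribed, DNA-blocked target RNA library (0.1 nM), with or without 500 nM GTSF1 partner protein, in HEPES–potassium acetate buffer at 33 °C for 0–8 or 0–960 min. Uncleaved targets were sequenced, normalised to depth and to weakly complementary targets, and pooled across three trials, with k3 capped at 0.0001 min^-1. The pre-steady-state cleavage rate was determined with a burst-and-steady-state fit.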

[2] = system: EfPiwi piRISC loaded with L1MC piRNA (26 nt); test: pre-steady-state target cleavage rate (min^-1); auxiliary factor: 500 nM Ephydatia muelleri Gtsf1; guide: L1MC piRNA 5'p-UAACUAAAUACUAUGCAAGCUGUAGG; MIWI and MILI are mouse PIWI proteins and EfPiwi is from a freshwater sponge; tags in brackets are library labels; higher = faster piRNA-guided slicing of the target
How it was run: as §1

[3] = auxiliary factor: 500 nM mouse GTSF1

Row | Sequence | pre-steady-state target cleavage rate [1, 3] | pre-steady-state target cleavage rate [2] | pre-steady-state target cleavage rate ([1]; auxiliary factor: none (no GTSF1))
1 | UCCUGGAUCAGCUUGGAUAGUAUUUUGUUA | 0.117 ± 0.021 | 0.00346 ± 0.0027 | –
2 | UCCUGCAUCAGCUUGCAUAGUAUUUACAAA | 0.126 ± 0.025 | 0.00323 ± 0.0016 | –
3 | UCCUGCUACAGCUUGCAUACUAUUUAGAAA | 0.0482 ± 0.015 | 0.00298 ± 0.0021 | –
4 | UCCUCCUACAGCUUGCAUAGUUUUUAGAUA | 0.0768 ± 0.022 | 0.00341 ± 0.0022 | –
5 | UCCUGGAUGAGCUUGGCAUAGUAUUUAGUUA | 0.224 ± 0.054 | 0.0123 ± 0.0039 | –
6 | UCCUGCUACAGCUUGCAUAGUUUUAAGUUA | 0.0676 ± 0.015 | 0.00341 ± 0.0017 | –
7 | UCCUCCUAGUGCUUGCAUAGUAUUUACAAA | 0.0188 ± 0.0067 | 0.00293 ± 0.0029 | –
8 | UCCUGGAUGAGCUUGCAUAGUAUUUCGUUA | 0.0995 ± 0.028 | 0.00352 ± 0.0019 | –
9 | UCCUGGAACAGGAUGCAUAGUAUUUAGAAA | 0.0732 ± 0.017 | 0.00257 ± 0.0016 | –
10 | UCCUCCAACAGCUUGCAUAGUAUUUUCAAA | 0.0817 ± 0.015 | 0.00396 ± 0.0027 | –
11 | UCCUGCUACAGCUUGCAUACAAUUUAGUUA | – | 0.00307 ± 0.0028 | 0.00287 ± 0.0025
12 | UCCUGCUUGAGCUUGCAUAGUAUUUAGAAA | 0.148 ± 0.027 | 0.00479 ± 0.0016 | –
